Screening data: PubChem BioAssay, National Center for Advancing Translational Sciences (NCATS)
Compounds with a hit are over-represented: about 11% of the library has one in this group of screens.
IMPase Li inh = membrane-permeable IMPase blocker, potentiated with lithium; Potency, µM (doses to about 59.4 µM), for the others: at the highest dose activity, negative = IMPase inhibition, most hits filed as inhibitors; AID 1457; CHO-M1 cells, IP1 TR-FRET (IP-One), carbachol + lithium; hit rate 0.35% among 210,000;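 further: IP1 builds up when IMPase is blocked and the TR-FRET signal falls; potency means the concentration at half of the fitted maximal effect; plate controls were basal vehicle for no effect and high inhibitor control for full effect; nearly all actives have a fitted effect of over 50% in size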
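CHO cells stably expressing M1 receptor (2000/well, cultured 16–30 h) treated 30 min at 37C with compound plus low lithium. Cytosolic IP1 by TR-FRET (665/620 ratio and 620 channel) after 10 min lysis; AC50 by Hill fit.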
ALDH1A1 inh = inhibitors of human aldehyde dehydrogenase 1A1 | hit rate 7.3% among 220,000 | Purified ALDH1A1, NADH fluorescence, propionaldehyde substrate | P00352 | Potency, µM (titrated, usually from 75.3 µM), for inactives: at the top dose activity, negative = inhibition, usual class: inhibitors | AID 1030; active means well fitted inhibition curve with a large enough effect, not every such curve was filed as active; inconclusive means small, poorly fitted or top-dose-only effect, or another doubt; inactive means no such curve, though single readings can be large or run the other way;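 further: potency means the concentration at half of the fitted maximal effect; plate controls were no enzyme wells and a reference inhibitor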
IMPase cell inh = membrane-permeable compound that blocks inositol monophosphatase; P97697; CHO-M1 cells, IP1 accumulation, HTRF TR-FRET ratio; inhibition (IP1 accumulation), % at 46.1 µM; 120,000 tested, under 10 active; active means well fitted curve in the direction sought with a large enough effect in the signal ratio, not every such curve was filed as active; inconclusive means small, poorly fitted or top-dose-only effect, or a change in a side signal; inactive means no such curve, though single readings can be large or run the other way; the % refers to the signal ratio;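 further: cells stimulated with carbachol in lithium chloride buffer; plate controls were DMSO basal wells for no effect and reference inhibitor wells for full effect; higher means more IMPase inhibition seen as more IP1 and lower FRET ratio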
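CHO-M1 cells (CHO stably expressing M1 receptor), compound up to 46 uM final, stimulated with carbachol (50 uM as added) in buffer with 50mM LiCl, pH 7.4, 30 min at 37C. Cytosolic IP1 read by TR-FRET; AC50 from Hill fits.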
12-hLO inh = inhibitors of human 12-lipoxygenase (ALOX12). P18054. purified 12-hLO, xylenol orange hydroperoxide absorbance. Potency, µM (titrated, usually from 57.1 µM), for the others: top-dose activity change, negative = inhibition, most hits filed as inhibitors. hit rate 0.12% among 150,000. AID 1452; further: potency means the concentration at half of the fitted maximal effect; nearly all actives have a fitted effect of over 55% in size
Target sequence (P18054 whole entry, looked up): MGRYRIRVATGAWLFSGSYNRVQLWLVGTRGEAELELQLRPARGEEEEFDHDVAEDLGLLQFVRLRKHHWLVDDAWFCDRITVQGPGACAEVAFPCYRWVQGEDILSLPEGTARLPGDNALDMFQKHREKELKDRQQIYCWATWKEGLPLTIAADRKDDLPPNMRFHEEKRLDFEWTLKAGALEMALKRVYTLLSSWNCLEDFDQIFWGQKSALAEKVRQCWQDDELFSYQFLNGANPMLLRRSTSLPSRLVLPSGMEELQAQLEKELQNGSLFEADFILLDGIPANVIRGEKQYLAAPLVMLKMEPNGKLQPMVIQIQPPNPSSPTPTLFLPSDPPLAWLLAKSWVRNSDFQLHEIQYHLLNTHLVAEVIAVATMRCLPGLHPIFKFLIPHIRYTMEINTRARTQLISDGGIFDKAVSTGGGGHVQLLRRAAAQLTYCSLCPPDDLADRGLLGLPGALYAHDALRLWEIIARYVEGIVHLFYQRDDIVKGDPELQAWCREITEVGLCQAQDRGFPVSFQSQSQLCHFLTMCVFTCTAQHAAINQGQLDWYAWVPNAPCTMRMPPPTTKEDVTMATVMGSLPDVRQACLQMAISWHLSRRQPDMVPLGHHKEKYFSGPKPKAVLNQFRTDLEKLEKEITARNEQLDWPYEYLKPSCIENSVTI
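Purified human 12hLO (150 nM final) was preincubated with compounds for 15 min at room temperature in 25 mM Hepes pH 7.0, 0.01% Triton X-100, then reacted with 40 uM arachidonic acid for 30 min. Hydroperoxide was detected with ferrous iron/xylenol orange.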
HPGD block = HPGD (human) dehydrogenase inhibition; P15428; purified HPGD, NADH fluorescence kinetic, PGE2 substrate; Potency, µM, for inactives: at the top dose activity change, negative = inhibition, hits mostly inhibitors; hit rate 4.3% among 150,000; active means well fitted inhibition curve with a large enough effect, not every such curve was filed as active; inconclusive means small, poorly fitted or top-dose-only effect, or another doubt; inactive means no such curve, though single readings can be large or run the other way; further: potency means the concentration at half of the fitted maximal effect
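20 nM HPGD preincubated 15 min at room temperature with compound in 50 mM Tris-HCl pH 8, 0.01% Tween 20. Started with 1 mM NAD+ and 30 uM prostaglandin E2; NADH fluorescence (360/450 nm) read 5 times over 30-s intervals, last minus first.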
PNC assembly inh = inhibitors of perinucleolar compartment assembly; PC3M PTB-GFP, PNC prevalence imaging, 16 h; active compounds read low; activity change (PNC), negative = inhibition, % at 10 µM; hit rate 3.1% among 140,000;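 active means readout at or below -70, meaning at least 70% loss of cells showing the perinucleolar compartment, a nuclear body marking cancer cells; inconclusive means readout between -30 and a set limit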;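 further: plate controls were DMSO wells for no effect and camptothecin positive control wells for full effect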
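Compounds are pinned in duplicate onto adhered PC3M cells stably expressing GFP-tagged PTB and incubated 16 h at 37 C. Cells are then fixed, nuclei stained with Hoechst, and PNC-positive cells counted.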
Active calls of the source: *; [ ] = another dose, or the depositor's remark. Unless noted, the call rests on the fitted dose curve; in most records, active means well fitted curve in the direction sought with a large enough effect; inconclusive means small, poorly fitted or top-dose-only effect, or another doubt; inactive means no such curve, though single readings can be large; an effect the other way counts as inactive or inconclusive. Unless noted, on the % scale 0 is the no-effect control and ±100 the full control effect.

Screening CCOC(=O)N1CCC(N2C(=O)c3ccccc3C2Nc2ccc(S(=O)(=O)N(CC)CC)cc2)CC1 (stereo not given) returned IMPase Li inh 14% and ALDH1A1 inh 0.2µM*.
Screening CC(NC(=O)COC(=O)[C@@H]1CCCN1S(=O)(=O)c1ccccc1F)C12CC3CC(CC(C3)C1)C2 (stereo not given in full) returned IMPase Li inh 2%, ALDH1A1 inh inconclusive, 12-hLO inh -2%, HPGD block -26% and PNC assembly inh 44.
`CC1(C)Cc2nc3sc4c(SCC(=O)NCc5ccco5)ncnc4c3cc2CO1` gave IMPase Li inh inconclusive, ALDH1A1 inh 8.9µM*, IMPase cell inh 12, 12-hLO inh -6%, HPGD block 14µM* and PNC assembly inh inconclusive.
`CC[C@@H]1OC(=O)[C@@H](C)[C@H](O[C@H]2C[C@@](C)(OC)[C@@H](O)[C@H](C)O2)C(C)[C@H](O[C@H]2O[C@@H](C)C[C@@H](N(C)C)[C@@H]2O)[C@@](C)(O)C[C@H](C)C(=O)[C@@H](C)[C@H](O)[C@@]1(C)O` (stereo not given in full) gave IMPase Li inh 9%, ALDH1A1 inh -5%, IMPase cell inh 3, 12-hLO inh -5% and HPGD block -7%.
For Oc1c(Cl)cc(CN(Cc2cc(Cl)c(O)c(Cl)c2)C2CCCCC2)cc1Cl the results were IMPase Li inh -7%, ALDH1A1 inh 5%[13.5 µM], 12-hLO inh 2%[11.4 µM] and HPGD block -3%.
For COc1ccccc1C(=O)C1Nc2ccccc2-c2nnc(SC)nc2O1 (stereo not given) the results were IMPase Li inh 11%, ALDH1A1 inh 22µM*, IMPase cell inh -3, 12-hLO inh -10%, HPGD block -15% and PNC assembly inh -104*.
Screening c1cnc2c(-c3nccc4c3[nH]c3ccccc34)cccc2c1 returned IMPase Li inh 21%, ALDH1A1 inh -4% and HPGD block -10%.
For Cc1cc(C)cc(OCC(O)CN2CCC(CN3C(=O)c4cccc5cccc(c45)C3=O)CC2)c1 (stereo not given) the results were IMPase Li inh -5%[38.3 µM], ALDH1A1 inh 8%, IMPase cell inh -10, 12-hLO inh 3%, HPGD block -5% and PNC assembly inh 99.
`COc1ccc(-c2nn(CCC#N)cc2/C=N/O)cc1` gave IMPase Li inh -8% and ALDH1A1 inh -2%.
For CCOc1ccc(Oc2c(/C=N/NC(=O)COc3ccccc3OC)c(C)nn2-c2ccccc2)cc1 the results were IMPase Li inh 15%, ALDH1A1 inh inconclusive, 12-hLO inh 0%, HPGD block -3% and PNC assembly inh inconclusive.
For Cc1nn(C)c2ncc(C(=O)c3cc(F)ccc3O)cc12 the results were IMPase Li inh 15%[38.3 µM], ALDH1A1 inh 7%, IMPase cell inh 2, 12-hLO inh 0%, HPGD block -19% and PNC assembly inh -8.
Screening Cc1ccc(OCC(=O)Nc2ccc(N(C)C)cc2)cc1 returned IMPase Li inh 8%[38.3 µM], ALDH1A1 inh -3%, IMPase cell inh -6, 12-hLO inh -1%, HPGD block -7% and PNC assembly inh 5.
Screening CCOC(=O)c1c(Nc2cc(C)cc(C)c2)nnc(-c2ccccc2)c1-c1ccccc1 returned IMPase cell inh 6.
For COc1ccc(-c2cc(C(=O)Oc3ccc(Cl)cc3)c3ccccc3n2)cc1 the results were IMPase cell inh -7.
`NC(=O)CSc1nc2scc(-c3ccco3)c2c(=O)n1-c1ccccc1` gave IMPase Li inh 7%[38.3 µM], ALDH1A1 inh 3.5µM*, IMPase cell inh -3, 12-hLO inh -15%, HPGD block -15% and PNC assembly inh -27.
Screening Cc1sc(C(C2C(=O)CC(C)(C)CC2=O)C2C(=O)CC(C)(C)CC2=O)cc1[N+](=O)[O-] returned IMPase Li inh 14% and ALDH1A1 inh 13µM*.
`COc1ccc(N=NC2=C(O)CC(C)(C)CC2=O)cc1` gave IMPase Li inh 14%[38.3 µM], ALDH1A1 inh 0.89µM*, IMPase cell inh 7, 12-hLO inh -20%, HPGD block 32µM* and PNC assembly inh 9.
`CN1CCN(C(=O)/C(=C/c2ccccc2)c2ccccc2)CC1` gave IMPase Li inh 34%[38.3 µM], ALDH1A1 inh 0%, IMPase cell inh 17, 12-hLO inh 1%, HPGD block 13µM* and PNC assembly inh -1.
Screening O=c1[nH]c2ccccc2c(O)c1O returned ALDH1A1 inh 0.56µM*.
For O=C(CCN(NC(=O)c1ccccc1)C1=NS(=O)(=O)c2ccccc21)NC1CCCCC1 the results were IMPase Li inh 16%, ALDH1A1 inh 64%, 12-hLO inh 1%, HPGD block -12% and PNC assembly inh inconclusive.
